Here are results for 2 compounds from ChEMBL document CHEMBL1961873, “Compounds: GSK PKIS; Assays: Nanosyn kinase panel” (2012).

The structures appear in SMILES notation.

The target in assay [1] is T1, Inhibitor of nuclear factor kappa-B kinase subunit epsilon (Homo sapiens) (UniProt Q14164).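 Also: reported values are averaged percent inhibition figures against human IKKε.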
T1 sequence (whole entry): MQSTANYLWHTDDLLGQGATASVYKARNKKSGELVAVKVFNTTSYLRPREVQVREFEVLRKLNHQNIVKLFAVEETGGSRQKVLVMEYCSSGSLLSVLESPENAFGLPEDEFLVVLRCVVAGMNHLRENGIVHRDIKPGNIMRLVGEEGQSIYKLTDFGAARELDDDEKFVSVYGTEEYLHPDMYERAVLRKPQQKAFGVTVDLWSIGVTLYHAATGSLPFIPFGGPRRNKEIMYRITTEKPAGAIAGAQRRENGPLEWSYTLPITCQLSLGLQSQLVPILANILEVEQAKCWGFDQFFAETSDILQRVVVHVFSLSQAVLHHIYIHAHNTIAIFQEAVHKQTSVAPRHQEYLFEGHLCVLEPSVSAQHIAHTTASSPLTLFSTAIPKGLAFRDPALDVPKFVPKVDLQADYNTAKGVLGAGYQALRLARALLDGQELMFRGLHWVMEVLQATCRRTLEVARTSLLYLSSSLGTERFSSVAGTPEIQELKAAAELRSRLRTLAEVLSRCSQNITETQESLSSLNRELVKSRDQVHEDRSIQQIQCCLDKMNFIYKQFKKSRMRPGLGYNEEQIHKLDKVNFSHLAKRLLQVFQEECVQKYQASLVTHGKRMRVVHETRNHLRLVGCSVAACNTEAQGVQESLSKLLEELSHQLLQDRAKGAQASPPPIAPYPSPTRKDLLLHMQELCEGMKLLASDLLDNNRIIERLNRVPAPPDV
Particulars: at 1 µM.

For assay [2], the target named is T2, Serine/threonine-protein kinase Nek1 (Homo sapiens) (UniProt Q96PY6).
T2 sequence (whole entry): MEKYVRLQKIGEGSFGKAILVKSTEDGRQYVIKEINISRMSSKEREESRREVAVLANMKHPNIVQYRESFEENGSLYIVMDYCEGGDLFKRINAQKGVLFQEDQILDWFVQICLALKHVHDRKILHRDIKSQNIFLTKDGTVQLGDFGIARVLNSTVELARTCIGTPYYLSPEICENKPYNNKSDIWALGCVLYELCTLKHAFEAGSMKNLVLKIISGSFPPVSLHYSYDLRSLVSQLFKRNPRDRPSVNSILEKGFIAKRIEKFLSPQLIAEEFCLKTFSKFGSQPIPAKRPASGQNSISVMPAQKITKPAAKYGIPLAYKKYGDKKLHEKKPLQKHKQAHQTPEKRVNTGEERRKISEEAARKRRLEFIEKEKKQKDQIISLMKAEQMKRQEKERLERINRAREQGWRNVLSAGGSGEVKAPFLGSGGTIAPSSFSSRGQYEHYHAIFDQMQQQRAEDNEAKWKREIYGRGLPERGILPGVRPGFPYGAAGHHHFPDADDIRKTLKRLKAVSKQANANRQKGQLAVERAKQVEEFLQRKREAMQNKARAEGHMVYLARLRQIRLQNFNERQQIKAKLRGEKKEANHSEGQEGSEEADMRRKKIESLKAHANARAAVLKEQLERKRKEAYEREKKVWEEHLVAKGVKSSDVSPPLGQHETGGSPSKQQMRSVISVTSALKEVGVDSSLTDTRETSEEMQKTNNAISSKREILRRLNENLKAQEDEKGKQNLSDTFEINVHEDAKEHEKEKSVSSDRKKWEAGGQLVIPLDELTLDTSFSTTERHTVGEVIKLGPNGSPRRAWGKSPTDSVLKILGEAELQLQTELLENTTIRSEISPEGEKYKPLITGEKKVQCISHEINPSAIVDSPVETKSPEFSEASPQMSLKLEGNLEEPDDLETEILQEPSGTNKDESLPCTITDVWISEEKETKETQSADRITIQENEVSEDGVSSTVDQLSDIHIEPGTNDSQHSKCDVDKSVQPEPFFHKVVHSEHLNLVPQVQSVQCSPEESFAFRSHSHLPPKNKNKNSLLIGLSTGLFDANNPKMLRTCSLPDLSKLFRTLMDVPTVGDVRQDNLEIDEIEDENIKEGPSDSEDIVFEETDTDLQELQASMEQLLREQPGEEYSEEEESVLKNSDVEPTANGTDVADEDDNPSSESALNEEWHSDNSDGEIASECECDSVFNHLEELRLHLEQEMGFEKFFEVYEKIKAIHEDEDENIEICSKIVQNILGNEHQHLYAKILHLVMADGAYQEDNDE
To be noted: at 0.1 µM.

In assay [3] the target is T2, Serine/threonine-protein kinase Nek1 (Homo sapiens). To be noted: at 1 µM.
In assay [4] the target is T3, Serine/threonine-protein kinase Nek2 (Homo sapiens) (UniProt P51955).
T3 sequence (whole entry): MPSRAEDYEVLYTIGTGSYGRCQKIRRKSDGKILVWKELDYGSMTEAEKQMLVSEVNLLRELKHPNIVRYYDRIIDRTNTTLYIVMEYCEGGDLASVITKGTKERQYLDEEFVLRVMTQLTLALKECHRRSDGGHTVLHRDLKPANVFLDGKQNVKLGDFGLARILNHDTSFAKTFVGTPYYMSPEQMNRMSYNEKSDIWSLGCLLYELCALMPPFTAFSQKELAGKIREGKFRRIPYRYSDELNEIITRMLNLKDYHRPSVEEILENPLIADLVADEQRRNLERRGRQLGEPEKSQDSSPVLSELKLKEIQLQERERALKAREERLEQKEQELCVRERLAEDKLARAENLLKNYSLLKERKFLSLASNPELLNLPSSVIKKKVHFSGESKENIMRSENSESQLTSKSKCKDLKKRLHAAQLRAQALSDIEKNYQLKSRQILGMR
Particulars: at 0.1 µM.

Assay [5] deals with T3, Serine/threonine-protein kinase Nek2 (Homo sapiens). Particulars: at 1 µM.
The target in assay [6] is Serine/threonine-protein kinase Nek6 (Homo sapiens) (UniProt Q9HC98). Particulars: at 0.1 µM.
Assay [7] has the same target. Particulars: at 1 µM.
The target of assay [8] is Serine/threonine-protein kinase Nek7 (Homo sapiens) (UniProt Q8TDX7). Particulars: at 0.1 µM.
Assay [9] has the same target. To be noted: at 1 µM.
The target in assay [10] is T4, Serine/threonine-protein kinase Nek9 (Homo sapiens) (UniProt Q8TD19).
T4 sequence (whole entry): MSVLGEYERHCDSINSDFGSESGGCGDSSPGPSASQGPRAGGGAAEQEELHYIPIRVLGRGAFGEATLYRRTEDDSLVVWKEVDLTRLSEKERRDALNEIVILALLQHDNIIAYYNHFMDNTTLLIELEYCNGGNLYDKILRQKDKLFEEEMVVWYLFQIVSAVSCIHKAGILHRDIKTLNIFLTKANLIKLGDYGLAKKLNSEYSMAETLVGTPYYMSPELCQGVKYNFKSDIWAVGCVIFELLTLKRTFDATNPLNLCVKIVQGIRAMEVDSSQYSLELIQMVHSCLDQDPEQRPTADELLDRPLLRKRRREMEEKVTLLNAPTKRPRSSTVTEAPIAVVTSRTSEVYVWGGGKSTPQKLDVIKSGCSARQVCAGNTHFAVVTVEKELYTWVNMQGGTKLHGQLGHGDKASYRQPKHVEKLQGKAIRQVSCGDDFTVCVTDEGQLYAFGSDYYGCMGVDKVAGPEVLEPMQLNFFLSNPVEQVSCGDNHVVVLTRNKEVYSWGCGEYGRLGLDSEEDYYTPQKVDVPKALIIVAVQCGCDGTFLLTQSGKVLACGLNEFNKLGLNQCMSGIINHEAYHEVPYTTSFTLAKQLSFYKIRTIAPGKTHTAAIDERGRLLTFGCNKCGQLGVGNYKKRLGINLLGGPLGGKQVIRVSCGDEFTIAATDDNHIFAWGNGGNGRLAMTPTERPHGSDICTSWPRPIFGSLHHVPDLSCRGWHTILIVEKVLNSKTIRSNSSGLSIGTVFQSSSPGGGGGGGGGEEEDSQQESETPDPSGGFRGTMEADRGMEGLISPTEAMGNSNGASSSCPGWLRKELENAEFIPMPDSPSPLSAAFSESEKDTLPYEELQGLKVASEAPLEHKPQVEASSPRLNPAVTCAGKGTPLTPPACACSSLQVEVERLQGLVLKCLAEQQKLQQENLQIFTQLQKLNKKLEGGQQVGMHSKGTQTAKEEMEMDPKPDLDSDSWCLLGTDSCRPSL
To be noted: at 0.1 µM.

For assay [11], the target named is T4, Serine/threonine-protein kinase Nek9 (Homo sapiens). To be noted: at 1 µM.
Assay [12] concerns the target Serine/threonine-protein kinase PLK1 (Homo sapiens) (UniProt P53350). To be noted: at 0.1 µM.
The target is the same in assay [13]. To be noted: at 1 µM.
In assay [14] the target is T5, Dual specificity protein kinase TTK (Homo sapiens) (UniProt P33981).
T5 sequence (whole entry): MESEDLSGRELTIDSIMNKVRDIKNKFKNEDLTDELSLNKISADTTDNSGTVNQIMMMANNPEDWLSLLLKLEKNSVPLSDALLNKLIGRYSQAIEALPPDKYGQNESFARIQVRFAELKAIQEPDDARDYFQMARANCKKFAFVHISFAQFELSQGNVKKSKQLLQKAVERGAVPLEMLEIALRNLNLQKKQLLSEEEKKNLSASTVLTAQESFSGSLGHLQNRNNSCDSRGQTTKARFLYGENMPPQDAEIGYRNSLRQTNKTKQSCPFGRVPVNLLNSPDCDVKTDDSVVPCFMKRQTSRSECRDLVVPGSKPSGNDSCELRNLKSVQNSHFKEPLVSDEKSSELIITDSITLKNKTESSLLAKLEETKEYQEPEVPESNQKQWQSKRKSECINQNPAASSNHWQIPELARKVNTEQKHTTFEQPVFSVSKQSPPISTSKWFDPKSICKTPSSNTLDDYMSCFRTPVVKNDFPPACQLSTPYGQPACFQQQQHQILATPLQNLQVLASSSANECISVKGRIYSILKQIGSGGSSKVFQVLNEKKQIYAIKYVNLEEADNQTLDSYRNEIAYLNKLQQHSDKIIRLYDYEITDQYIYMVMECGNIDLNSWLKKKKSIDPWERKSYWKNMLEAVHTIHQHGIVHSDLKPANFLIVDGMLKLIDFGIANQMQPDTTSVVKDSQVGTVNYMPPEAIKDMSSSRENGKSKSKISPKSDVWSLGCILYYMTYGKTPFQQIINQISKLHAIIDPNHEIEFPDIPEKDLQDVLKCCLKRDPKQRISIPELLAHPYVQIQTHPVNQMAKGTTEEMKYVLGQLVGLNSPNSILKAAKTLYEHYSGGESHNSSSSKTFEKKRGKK
Particulars: at 0.1 µM.

For assay [15], the system named is T6, Receptor-type tyrosine-protein kinase FLT3 (Homo sapiens), P36888 [D835Y].
T6 sequence (whole entry): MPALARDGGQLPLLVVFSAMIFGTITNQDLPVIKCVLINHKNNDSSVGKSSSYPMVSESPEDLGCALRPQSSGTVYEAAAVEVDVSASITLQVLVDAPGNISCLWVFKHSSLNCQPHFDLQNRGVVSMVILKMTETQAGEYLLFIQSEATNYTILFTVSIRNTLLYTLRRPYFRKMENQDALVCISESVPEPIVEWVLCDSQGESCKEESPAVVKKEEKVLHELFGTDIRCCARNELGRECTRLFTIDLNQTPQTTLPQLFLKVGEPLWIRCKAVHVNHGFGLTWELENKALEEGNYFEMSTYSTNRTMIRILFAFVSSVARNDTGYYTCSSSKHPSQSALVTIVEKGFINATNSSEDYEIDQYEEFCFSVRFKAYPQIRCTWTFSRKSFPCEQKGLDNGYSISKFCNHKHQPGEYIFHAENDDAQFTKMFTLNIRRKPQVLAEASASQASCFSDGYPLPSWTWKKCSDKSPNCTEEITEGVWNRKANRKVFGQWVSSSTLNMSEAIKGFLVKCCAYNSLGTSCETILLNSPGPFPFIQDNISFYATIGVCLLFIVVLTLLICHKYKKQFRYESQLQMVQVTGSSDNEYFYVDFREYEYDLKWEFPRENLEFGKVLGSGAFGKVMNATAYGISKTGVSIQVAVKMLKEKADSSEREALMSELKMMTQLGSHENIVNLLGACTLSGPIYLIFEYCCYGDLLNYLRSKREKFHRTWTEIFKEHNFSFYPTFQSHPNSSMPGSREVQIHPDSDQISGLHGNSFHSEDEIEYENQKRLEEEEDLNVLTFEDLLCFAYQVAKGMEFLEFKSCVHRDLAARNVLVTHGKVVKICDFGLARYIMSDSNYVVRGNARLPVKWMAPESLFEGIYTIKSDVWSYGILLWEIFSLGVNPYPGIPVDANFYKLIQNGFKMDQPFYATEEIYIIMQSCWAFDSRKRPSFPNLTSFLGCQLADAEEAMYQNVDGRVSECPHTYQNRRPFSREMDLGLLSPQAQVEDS
To be noted: at 1 µM.

Assay [16] addresses Vascular endothelial growth factor receptor 3 (Homo sapiens) (UniProt P35916). To be noted: at 0.1 µM.
The target is the same in assay [17]. Particulars: at 1 µM.
Assay [18] deals with Macrophage colony-stimulating factor 1 receptor (Homo sapiens) (UniProt P07333). To be noted: at 0.1 µM.
The target is the same in assay [19]. Particulars: at 1 µM.
Assay [20] addresses Tyrosine-protein kinase Fyn (Homo sapiens) (UniProt P06241). Particulars: at 0.1 µM.

Macrophage colony-stimulating factor 1 receptor (Homo sapiens), sequence (P07333 whole entry): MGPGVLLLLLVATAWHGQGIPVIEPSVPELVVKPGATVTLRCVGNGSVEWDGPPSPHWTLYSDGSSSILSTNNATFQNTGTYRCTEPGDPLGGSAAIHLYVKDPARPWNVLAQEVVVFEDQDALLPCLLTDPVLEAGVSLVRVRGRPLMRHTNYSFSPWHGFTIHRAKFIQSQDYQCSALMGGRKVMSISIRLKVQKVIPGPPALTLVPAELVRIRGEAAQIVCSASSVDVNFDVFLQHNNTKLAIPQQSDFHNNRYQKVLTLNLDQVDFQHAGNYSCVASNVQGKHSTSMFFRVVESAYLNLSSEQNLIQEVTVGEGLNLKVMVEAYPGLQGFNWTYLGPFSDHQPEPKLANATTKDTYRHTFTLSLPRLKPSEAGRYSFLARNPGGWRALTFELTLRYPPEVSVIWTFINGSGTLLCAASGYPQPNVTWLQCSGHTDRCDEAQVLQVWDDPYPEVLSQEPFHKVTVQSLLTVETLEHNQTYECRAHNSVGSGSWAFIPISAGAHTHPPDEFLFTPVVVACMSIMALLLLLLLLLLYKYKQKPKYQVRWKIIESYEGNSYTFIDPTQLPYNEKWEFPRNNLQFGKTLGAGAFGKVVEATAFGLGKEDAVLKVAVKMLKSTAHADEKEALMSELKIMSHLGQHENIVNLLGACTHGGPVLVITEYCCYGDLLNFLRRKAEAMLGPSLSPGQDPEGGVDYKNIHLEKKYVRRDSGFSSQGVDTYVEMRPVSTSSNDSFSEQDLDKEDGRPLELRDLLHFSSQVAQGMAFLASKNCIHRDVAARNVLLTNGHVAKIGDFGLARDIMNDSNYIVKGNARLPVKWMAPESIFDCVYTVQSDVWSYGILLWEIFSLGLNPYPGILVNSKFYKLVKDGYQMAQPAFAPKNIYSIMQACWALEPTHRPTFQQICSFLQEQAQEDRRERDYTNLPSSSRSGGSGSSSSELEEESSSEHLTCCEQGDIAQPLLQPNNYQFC
Serine/threonine-protein kinase PLK1 (Homo sapiens), sequence (P53350 whole entry): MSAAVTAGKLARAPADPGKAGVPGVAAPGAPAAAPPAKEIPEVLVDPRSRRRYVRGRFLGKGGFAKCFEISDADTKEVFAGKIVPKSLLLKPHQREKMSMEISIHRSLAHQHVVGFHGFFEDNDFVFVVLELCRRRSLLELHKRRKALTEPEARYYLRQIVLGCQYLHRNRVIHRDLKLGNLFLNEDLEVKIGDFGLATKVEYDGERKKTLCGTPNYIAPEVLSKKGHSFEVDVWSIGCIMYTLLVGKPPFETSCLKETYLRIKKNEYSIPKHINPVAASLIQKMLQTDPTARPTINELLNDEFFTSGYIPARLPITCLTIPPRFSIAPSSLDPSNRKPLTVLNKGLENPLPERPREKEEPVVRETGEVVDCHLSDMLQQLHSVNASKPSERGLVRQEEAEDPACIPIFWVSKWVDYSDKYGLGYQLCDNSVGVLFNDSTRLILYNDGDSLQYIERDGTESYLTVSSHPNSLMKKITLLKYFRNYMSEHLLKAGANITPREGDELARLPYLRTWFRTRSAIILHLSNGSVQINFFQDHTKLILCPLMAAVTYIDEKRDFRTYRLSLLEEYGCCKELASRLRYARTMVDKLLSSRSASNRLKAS
Serine/threonine-protein kinase Nek6 (Homo sapiens), sequence (Q9HC98 whole entry): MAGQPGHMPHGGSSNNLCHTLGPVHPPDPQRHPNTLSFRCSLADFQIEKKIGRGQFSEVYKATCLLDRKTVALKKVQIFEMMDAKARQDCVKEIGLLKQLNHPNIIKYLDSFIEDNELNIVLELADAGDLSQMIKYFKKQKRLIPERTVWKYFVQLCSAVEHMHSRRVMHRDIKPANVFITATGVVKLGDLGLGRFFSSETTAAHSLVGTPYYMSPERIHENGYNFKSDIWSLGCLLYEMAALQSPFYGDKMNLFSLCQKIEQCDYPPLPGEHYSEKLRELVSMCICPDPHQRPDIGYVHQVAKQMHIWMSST
Serine/threonine-protein kinase Nek7 (Homo sapiens), sequence (Q8TDX7 whole entry, looked up): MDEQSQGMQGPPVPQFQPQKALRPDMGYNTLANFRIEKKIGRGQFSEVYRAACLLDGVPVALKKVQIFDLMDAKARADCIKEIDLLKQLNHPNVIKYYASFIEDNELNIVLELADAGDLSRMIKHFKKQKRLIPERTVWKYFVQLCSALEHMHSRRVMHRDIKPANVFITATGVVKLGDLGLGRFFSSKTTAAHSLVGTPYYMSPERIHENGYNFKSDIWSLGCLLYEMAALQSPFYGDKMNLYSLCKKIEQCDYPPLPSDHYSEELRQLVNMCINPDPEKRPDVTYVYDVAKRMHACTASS
Vascular endothelial growth factor receptor 3 (Homo sapiens), sequence (P35916 whole entry): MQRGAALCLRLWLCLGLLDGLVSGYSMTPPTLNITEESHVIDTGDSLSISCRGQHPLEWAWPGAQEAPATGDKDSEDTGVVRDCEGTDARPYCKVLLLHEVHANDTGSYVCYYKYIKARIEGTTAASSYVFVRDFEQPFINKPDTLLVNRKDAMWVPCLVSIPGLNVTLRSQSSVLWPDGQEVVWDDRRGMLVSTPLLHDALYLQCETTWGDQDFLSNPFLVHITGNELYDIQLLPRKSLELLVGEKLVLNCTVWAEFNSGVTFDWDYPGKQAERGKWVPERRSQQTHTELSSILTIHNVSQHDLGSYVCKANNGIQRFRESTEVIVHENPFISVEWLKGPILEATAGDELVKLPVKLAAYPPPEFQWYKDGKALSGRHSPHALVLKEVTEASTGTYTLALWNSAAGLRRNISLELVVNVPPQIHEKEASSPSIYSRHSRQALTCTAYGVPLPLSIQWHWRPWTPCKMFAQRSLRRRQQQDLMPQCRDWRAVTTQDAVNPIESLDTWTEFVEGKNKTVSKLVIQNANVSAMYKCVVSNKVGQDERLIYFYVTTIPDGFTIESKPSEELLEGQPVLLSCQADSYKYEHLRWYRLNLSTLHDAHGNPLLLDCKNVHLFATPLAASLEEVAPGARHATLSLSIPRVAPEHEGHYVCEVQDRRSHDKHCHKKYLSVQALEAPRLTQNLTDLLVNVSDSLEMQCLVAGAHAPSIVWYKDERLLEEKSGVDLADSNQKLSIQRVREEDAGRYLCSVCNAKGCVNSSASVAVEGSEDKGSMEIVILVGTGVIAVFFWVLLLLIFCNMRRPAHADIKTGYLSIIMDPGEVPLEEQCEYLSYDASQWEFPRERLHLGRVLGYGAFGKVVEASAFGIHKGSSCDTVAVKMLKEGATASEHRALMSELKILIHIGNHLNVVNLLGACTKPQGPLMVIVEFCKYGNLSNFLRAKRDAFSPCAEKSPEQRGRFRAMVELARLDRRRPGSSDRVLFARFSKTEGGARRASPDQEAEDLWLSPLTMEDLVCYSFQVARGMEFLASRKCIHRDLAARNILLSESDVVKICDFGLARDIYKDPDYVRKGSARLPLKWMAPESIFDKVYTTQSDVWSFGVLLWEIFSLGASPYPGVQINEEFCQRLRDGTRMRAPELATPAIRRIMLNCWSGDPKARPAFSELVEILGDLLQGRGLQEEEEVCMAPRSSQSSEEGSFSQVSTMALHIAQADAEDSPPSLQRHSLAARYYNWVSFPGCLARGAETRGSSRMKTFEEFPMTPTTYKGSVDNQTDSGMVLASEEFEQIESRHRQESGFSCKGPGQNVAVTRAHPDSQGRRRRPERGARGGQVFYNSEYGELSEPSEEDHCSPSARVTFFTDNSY
Tyrosine-protein kinase Fyn (Homo sapiens), sequence (P06241 2-537 limits assumed): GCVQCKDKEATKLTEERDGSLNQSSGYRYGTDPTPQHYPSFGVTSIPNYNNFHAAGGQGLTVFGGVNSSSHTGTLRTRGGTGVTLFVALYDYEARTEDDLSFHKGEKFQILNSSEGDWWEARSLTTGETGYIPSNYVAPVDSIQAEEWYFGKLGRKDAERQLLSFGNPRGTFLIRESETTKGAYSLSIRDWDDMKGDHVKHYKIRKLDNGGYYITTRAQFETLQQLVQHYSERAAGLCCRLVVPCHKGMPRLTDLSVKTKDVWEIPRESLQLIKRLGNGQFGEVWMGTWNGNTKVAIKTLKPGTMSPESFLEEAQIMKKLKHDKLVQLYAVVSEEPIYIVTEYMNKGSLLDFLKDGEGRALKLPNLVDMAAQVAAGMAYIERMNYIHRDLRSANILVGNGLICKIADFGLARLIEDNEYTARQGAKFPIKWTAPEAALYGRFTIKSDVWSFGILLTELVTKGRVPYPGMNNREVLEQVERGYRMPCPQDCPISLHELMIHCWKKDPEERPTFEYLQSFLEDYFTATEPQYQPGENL

For the compound `CCn1c(-c2nonc2N)nc2cncc(C(=O)NCCNC)c21`, the inhibition was 17.6% in assay [1]; 2.71% in assay [2]; 5.36% in [3]; 6.66% in [4]; 6.84% in assay [5]; -0.45% in assay [6]. For the same compound, the inhibition in [7] was found to be 0.9%; in assay [8] it was 3.5%; in [9], 4.72%; in [10], 7.8%; in assay [11], 11.9%; in assay [12], 6.23%. In addition, the inhibition in assay [13] was 5.87%; in assay [14] it was 9.43%; in assay [15] it was 3.12%; in [16], 1.03%; in assay [17], 3.05%; in [18], -0.11%. In addition, the inhibition is 3.41% in assay [19] and 2.35% in [20].

For `CN(C)CCNC(=O)Nc1ccc(N(C)c2ccnc(Nc3ccc(CS(C)(=O)=O)cc3)n2)cc1`, the inhibition in [1] was 6.21%; in assay [2] it was 0.66%; in assay [3], 2.81%; in assay [4], 5.18%; in assay [5], -2.7%; in assay [6] it was 3.4%. The inhibition in [7] is 3.93%; in assay [8], 3.07%; in assay [9], 2.78%; in assay [10], 0.16%; in assay [11] it was 4.76%; in assay [12], 3.28%. In addition, the inhibition in [13] worked out at 3.61%; in [14], 6.19%; in [15], 5.12%; in assay [16], 2.39%; in assay [17], 4.9%; in [18], 14.8%. Further, the inhibition was determined as 67.3% in assay [19] and 1.66% in assay [20].
